Several values for one entry are separate records, joined by “and”; a condition that tells them apart may be missing. Equal entries are not always repeated. In all, about 5,500 compounds went through this assay and about 2,000 (36%) were called active. Inconclusive results (about 18%) are left out. No stated cut-off is given here; in the data, active means normalized growth mostly below about 0.91 (no sharp cut-off); inconclusive means no clear call, values can overlap the other calls; inactive means mostly above about 0.92. Some of the results follow.
Test: chemical genetic growth profiling, strain panel (AID 1159580);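 further: tested at 20 µM; growth read once vehicle control cultures reached saturation at 30 °C; 1 = growth at the plate median or of vehicle wells; lower values mean less growth of the strain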
Conditions: growth OD

Measured: normalized growth

CC(C(=O)O)c1cccc(C(=O)c2ccccc2)c1 (stereo not drawn)
inactive: S. cerevisiae deletion strains, locus YJR075W, strain HOC1, hits give low values 1 and 1.06 | S. cerevisiae deletion strains, locus YKL009W, strain mrt4, hits give low values 0.982 | S. cerevisiae deletion strains, locus YKL068W, hits give low values 0.971 | S. cerevisiae deletion strains, locus YKL085W, strain MDH1 (second series), hits give low values 0.968 | S. cerevisiae deletion strains, locus YKL085W, strain MDH1, hits give low values 0.968 | S. cerevisiae deletion strains, locus YKL160W, strain elf1, hits give low values 0.978 | S. cerevisiae deletion strains, locus YKL190W, strain CNB1, hits give low values 0.994 | S. cerevisiae deletion strains, locus YKR001C, strain vps1, hits give low values 0.992 | S. cerevisiae deletion strains, locus YKR026C, strain gcn3, hits give low values 0.984 | S. cerevisiae deletion strains, locus YKR091W, strain srl3, hits give low values 0.989 | S. cerevisiae deletion strains, locus YLL001W, strain dnm1, hits give low values 0.984 | S. cerevisiae deletion strains, locus YLL026W, hits give low values 0.982 | S. cerevisiae deletion strains, locus YLL041C, strain sdh2, hits give low values 1.01 | S. cerevisiae deletion strains, locus YLR027C, strain aat2, hits give low values 0.991 | S. cerevisiae deletion strains, locus YLR039C, strain RIC1, hits give low values 0.993 | S. cerevisiae deletion strains, locus YLR058C, strain SHM2, hits give low values 0.997 | S. cerevisiae deletion strains, locus YLR102C, strain apc9, hits give low values 0.974 | S. cerevisiae deletion strains, locus YLR113W, strain HOG1, hits give low values 1.02 | S. cerevisiae deletion strains, locus YLR221C, strain rsa3, hits give low values 1.01 | S. cerevisiae deletion strains, locus YLR258W, strain gsy2, hits give low values 0.987 | S. cerevisiae deletion strains, locus YLR262C, strain YPT6 (second series), hits give low values 0.987 | S. cerevisiae deletion strains, locus YLR262C, strain YPT6, hits give low values 0.968 | S. cerevisiae deletion strains, locus YLR268W, strain sec22, hits give low values 0.972 | S. cerevisiae deletion strains, locus YLR320W, strain mms22, hits give low values 0.971 | S. cerevisiae deletion strains, locus YLR330W, strain CHS5, hits give low values 0.985 | S. cerevisiae deletion strains, locus YLR342W, strain FKS1 (second series), hits give low values 1.01 | S. cerevisiae deletion strains, locus YLR342W, strain FKS1, hits give low values 1 | S. cerevisiae deletion strains, locus YLR357W, strain rsc2, hits give low values 0.933 | S. cerevisiae deletion strains, locus YLR370C, strain arc18, hits give low values 0.979 | S. cerevisiae deletion strains, locus YLR371W, strain rom2, hits give low values 0.978 | S. cerevisiae deletion strains, locus YLR384C, strain iki3, hits give low values 0.963 | S. cerevisiae deletion strains, locus YLR418C, strain cdc73, hits give low values 0.971 | S. cerevisiae deletion strains, locus YML016C, strain PPZ1, hits give low values 0.996 | S. cerevisiae deletion strains, locus YML032C, strain rad52, hits give low values 0.996 | S. cerevisiae deletion strains, locus YML120C, strain ndi1, hits give low values 0.994 | S. cerevisiae deletion strains, locus YML124C, strain tub3, hits give low values 0.971 | S. cerevisiae deletion strains, locus YMR058W, strain fet3, hits give low values 0.995 | S. cerevisiae deletion strains, locus YMR078C, strain ctf18, hits give low values 0.959 | S. cerevisiae deletion strains, locus YMR125W, strain sto1, hits give low values 0.991 | S. cerevisiae deletion strains, locus YMR129W, hits give low values 0.981 | S. cerevisiae deletion strains, locus YMR205C, strain PFK2, hits give low values 0.985 | S. cerevisiae deletion strains, locus YMR223W, strain ubp8, hits give low values 0.976 | S. cerevisiae deletion strains, locus YMR231W, strain pep5, hits give low values 0.985 | S. cerevisiae deletion strains, locus YMR307W, strain GAS1, hits give low values 0.995 | S. cerevisiae deletion strains, locus YNL067W, strain RPL9B, hits give low values 1.04 | S. cerevisiae deletion strains, locus YNL071W, strain lat1, hits give low values 0.997 | S. cerevisiae deletion strains, locus YNL175C, strain NOP13, hits give low values 1.02 | S. cerevisiae deletion strains, locus YNL183C, strain NPR1, hits give low values 0.955 | S. cerevisiae deletion strains, locus YNL197C, strain WHI3, hits give low values 0.992 | S. cerevisiae deletion strains, locus YNL209W, strain ssb2, hits give low values 0.999 | S. cerevisiae deletion strains, locus YNL224C, strain SQS1, hits give low values 0.997 | S. cerevisiae deletion strains, locus YNL233W, strain BNI4, hits give low values 1.05 | S. cerevisiae deletion strains, locus YNL248C, strain rpa49, hits give low values 0.968 | S. cerevisiae deletion strains, locus YNL250W, strain rad50, hits give low values 0.927 | S. cerevisiae deletion strains, locus YNL271C, strain bni1, hits give low values 0.956 | S. cerevisiae deletion strains, locus YNL298W, strain CLA4, hits give low values 0.973 | S. cerevisiae deletion strains, locus YNL307C, strain MCK1, hits give low values 0.978 | S. cerevisiae deletion strains, locus YNL322C, strain KRE1 (second series), hits give low values 0.953 | S. cerevisiae deletion strains, locus YNL322C, strain KRE1, hits give low values 0.994 and 1.03 | S. cerevisiae deletion strains, locus YNR049C, strain mso1, hits give low values 0.995 | S. cerevisiae deletion strains, locus YNR052C, strain pop2, hits give low values 0.958 | S. cerevisiae deletion strains, locus YOL006C, strain TOP1, hits give low values 1.06 | S. cerevisiae deletion strains, locus YOL012C, strain htz1 1.22 | S. cerevisiae deletion strains, locus YOL147C, strain pex11, hits give low values 0.977 | S. cerevisiae deletion strains, locus YOR001W, strain rrp6, hits give low values 1 | S. cerevisiae deletion strains, locus YOR061W, strain CKA2, hits give low values 1 | S. cerevisiae deletion strains, locus YOR069W, strain VPS5, hits give low values 0.987 | S. cerevisiae deletion strains, locus YOR070C, strain gyp1, hits give low values 0.985 | S. cerevisiae deletion strains, locus YOR080W, strain dia2, hits give low values 0.996 | S. cerevisiae deletion strains, locus YOR083W, strain WHI5 (second series), hits give low values 1.02 | S. cerevisiae deletion strains, locus YOR083W, strain WHI5, hits give low values 0.918 | S. cerevisiae deletion strains, locus YOR106W, strain vam3, hits give low values 0.963 | S. cerevisiae deletion strains, locus YOR136W, strain idh2, hits give low values 0.988 | S. cerevisiae deletion strains, locus YOR144C, strain elg1, hits give low values 0.98 | S. cerevisiae deletion strains, locus YOR184W, strain ser1, hits give low values 0.977 | S. cerevisiae deletion strains, locus YOR231W, strain MKK1, hits give low values 1.04 | S. cerevisiae deletion strains, locus YOR265W, strain rbl2, hits give low values 0.999 | S. cerevisiae deletion strains, locus YOR270C, strain vph1, hits give low values 1 | S. cerevisiae deletion strains, locus YOR290C, strain snf2, hits give low values 0.985 | S. cerevisiae deletion strains, locus YOR316C, strain cot1, hits give low values 0.968 | S. cerevisiae deletion strains, locus YPL051W, strain arl3, hits give low values 0.966 | S. cerevisiae deletion strains, locus YPL055C, strain LGE1, hits give low values 1.1 | S. cerevisiae deletion strains, locus YPL078C, strain atp4, hits give low values 0.972 | S. cerevisiae deletion strains, locus YPL106C, strain sse1, hits give low values 0.962 | S. cerevisiae deletion strains, locus YPL240C, strain hsp82, hits give low values 0.994 | S. cerevisiae deletion strains, locus YPL241C, strain CIN2, hits give low values 0.993 | S. cerevisiae deletion strains, locus YPL256C, strain CLN2, hits give low values 1.02 | S. cerevisiae deletion strains, locus YPR119W, strain clb2, hits give low values 0.963 | S. cerevisiae deletion strains, locus YPR141C, strain kar3, hits give low values 0.973 | S. cerevisiae deletion strains, locus YPR163C, strain tif3, hits give low values 0.979 | S. cerevisiae deletion strains, locus YPR167C, strain met16, hits give low values 0.977 | S. cerevisiae deletion strains, strain wtn01, hits give low values 0.971 | S. cerevisiae strains, strain wild type, hits give low values 1
